# Laboratory results reported in PubChem BioAssay (Tox21).
# “And” between values parts separate entries of the source, which are not always exact repeats. Identical values can stand only once. Records with an inconclusive call do not appear. Entries that show only a call come without a potency. Some compounds were tested as several samples or in several runs, with calls that do not always agree. The source made the active and inactive calls. Unless noted, the call rests on the fitted dose curve; in most records, active means well fitted curve in the direction sought with a large enough effect in the repeat runs; inconclusive means weak or mixed curves; inactive means no such curve, though single readings can be large; an effect the other way counts as inactive or inconclusive. Residues, ends and D or L forms follow the SMILES beside them.
# How the values were obtained:
# [1] = qHTS assay to identify small molecule antagonists of the androgen receptor (AR) signaling pathway using the MDA cell line in the presence of 0.5 nM R1881 - cell viability counter screen (AID 1259242); further: nearly all actives have a fitted effect of over 45% in size
# Procedure, shortened: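 Cells seeded at 3,000/well and allowed 5 hr at 37C, 0% CO2 before compound transfer and R1881 (0.5 nM final) addition; 16 hr later, live-cell protease fluorescence indicated cytotoxicity.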
# [2] = target: Estrogen receptor (Homo sapiens) (UniProt P03372); experiment: qHTS assay to identify small molecule antagonists of the estrogen receptor alpha (ER-alpha) signaling pathway using the BG1 cell line in the presence of 0.1 nM 17-beta-estradiol (AID 1259244); further: nearly all actives have a fitted effect of over 50% in size
# Procedure, shortened: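 Luciferase signal from VM7Luc4E2 ERE-reporter cells, co-dosed with test compound and 0.1 nM final 17beta-estradiol for 22 h, read with ONE-Glo.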
# [3] = qHTS assay to identify small molecule HDAC inhibitors (AID 1259364);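 further: wild-type HCT-116 cells with endogenous class I/II HDAC activity; top concentration of the series differs between compounds; nearly all actives have a fitted effect of over 45% in size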
# Procedure, shortened: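 HCT-116 wt cells, 1,500/well, overnight attach. Compounds (DMSO) 2 h, 37 °C. HDAC-Glo I/II, 30 min RT. Luminescence.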
# [4] = qHTS assay to identify small molecule HDAC inhibitors - cell viability counter screen (AID 1259365); further: series mostly up to about 92 µM; nearly all actives have a fitted effect of over 50% in size
# Procedure, shortened: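 Wild-type HCT-116 cells were seeded at 1,500 per well, incubated overnight at 37 C, then exposed to compounds in DMSO for 2hr. Viability was read by CellTiter-Glo luminescence after 30min at room temperature.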
# [5] = qHTS assay to identify small molecule agonists of the sonic hedgehog signaling (Shh) pathway - cell viability counter screen (AID 1259366); further: nearly all actives have a fitted effect of over 50% in size; further: potency means the concentration at half of the fitted maximal effect
# Procedure, shortened: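 NIH/3T3-derived 3T3 Gli1-Luc cells (stable Gli1-responsive firefly luciferase reporter) were seeded, rested 4 hr at 37 C/5% CO2, then exposed to compounds in DMSO for 24 hr; viability was read by CellTiter-Fluor fluorescence in the same wells.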
# [6] = qHTS assay to identify small molecule antagonists of the sonic hedgehog signaling (Shh) pathway - cell viability counter screen (AID 1259367); further: nearly all actives have a fitted effect of over 55% in size; further: potency means the concentration at half of the fitted maximal effect
# Procedure, shortened: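 Tox21 library chemicals were tested on a Gli1-Luc NIH/3T3 clone (2,000 cells/well) stimulated by conditioned medium; viability was quantified as fluorescence from CellTiter-Fluor reagent added at 23 hr.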
# [7] = qHTS assay to identify small molecule agonists of the sonic hedgehog signaling (Shh) pathway (AID 1259368; calls by dose curve; further: series mostly up to about 92 µM; nearly all actives have a fitted effect of over 15% in size)
# Procedure, shortened: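 Following a 24 hr incubation with DMSO-dissolved compounds at 37 C, 5% CO2, Gli1-Luc NIH/3T3-derived cells received luciferase reagent for 30 min at room temperature prior to luminescence measurement.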
# [8] = qHTS assay to identify small molecule agonists of the androgen receptor (AR) signaling pathway in the presence of an antagonist - cell viability counter screen (AID 1259379); further: nearly all actives have a fitted effect of over 25% in size; further: potency means the concentration at half of the fitted maximal effect
# Procedure, shortened: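 Each compound was tested at 15 concentrations on MDA-kb2 cells in the presence of 3.0uM nilutamide. Viability was measured by CellTiter-Fluor fluorescence after a 16 hr incubation at 37C in a CO2-free atmosphere.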
# [9] = qHTS assay to identify small molecule agonists of the estrogen receptor beta (ER-beta) signaling pathway - cell viability counter screen (AID 1259380); further: nearly all actives have a fitted effect of over 30% in size; further: potency means the concentration at half of the fitted maximal effect
# Procedure, shortened: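 Compounds dissolved in DMSO were pin-transferred onto ER-beta-UAS-bla HEK293T cells that had settled 6 hr, and exposure ran 16 hr at 37C. Following the reporter read, CellTiter-Glo luminescence after 30 min at room temperature indicated cytotoxicity.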
# [10] = target: Estrogen receptor (Homo sapiens) (UniProt P03372); experiment: qHTS assay to identify small molecule agonists of the estrogen receptor alpha (ER-alpha) signaling pathway in the presence of an antagonist (AID 1259383; calls by dose curve; further: top concentration of the series differs between compounds; nearly all actives have a fitted effect of over 15% in size)
# Procedure, shortened: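 Luminescent ERE-luciferase reporter, VM7Luc4E2 cells (endogenous ER-alpha); 10.0nM ICI-182,780 final; 15-point compound titration; 22hr at 37C; ONE-Glo, 30min RT.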
# [11] = qHTS assay to identify small molecule agonists or antagonists of the thyroid stimulating hormone receptor (TSHR) signaling pathway - wild type cell line counter screen (AID 1259384; calls by dose curve)
# Procedure, shortened: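 Wild-type Hek293 cells, 800/well, 18 h at 37C, then compound with Ro20-1724 for 30 min RT. cAMP by HTRF (cAMP-d2/anti-cAMP cryptate), 1 h RT, fluorescence read. 15 concentrations, triplicates.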
# [12] = target: Thyrotropin receptor (Homo sapiens) (UniProt P16473); experiment: qHTS assay to identify small molecule antagonists of the thyroid stimulating hormone receptor (TSHR) signaling pathway (AID 1259385; calls by dose curve; further: nearly all actives have a fitted effect of over 20% in size)
# Procedure, shortened: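 TSHR-HEK293 cells (800/well) plated 18 h, then compounds with Ro20-1724 and TSH at 1.5 ng/mL final, 30 min at room temperature. cAMP quantified by HTRF (cAMP-d2/anti-cAMP-cryptate, 1 h); 15 concentrations in triplicate.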
# [13] = target: Estrogen receptor beta (Homo sapiens) (UniProt Q92731); experiment: qHTS assay to identify small molecule antagonists of the estrogen receptor beta (ER-beta) signaling pathway (AID 1259378; active means well fitted inhibition curve with a large enough effect in the signal ratio in the repeat runs, not every such curve was filed as active; the % refers to the signal ratio)
# Procedure, shortened: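 ER-beta-UAS-bla HEK293T cells in 2% charcoal-stripped FBS medium treated with compound plus 1nM final 17-beta-estradiol for 16 hr at 37C. Beta-lactamase reporter read by FRET substrate fluorescence after 2 hours at room temperature.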
# [14] = qHTS assay to identify small molecule antagonists of the estrogen receptor beta (ER-beta) signaling pathway - cell viability counter screen (AID 1259382); further: series mostly up to about 92 µM; nearly all actives have a fitted effect of over 55% in size
# Procedure, shortened: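 CellTiter-Glo ATP luminescence measured after the LiveBLAzer read in the same wells; ER-beta-UAS-bla HEK293T cells, 16 hr compound treatment with 1nM 17-beta-estradiol agonist at 37C, 5% CO2.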
# [15] = qHTS assay to identify small molecule agonists of the estrogen receptor alpha (ER-alpha) signaling pathway in the presence of an antagonist - cell viability counter screen (AID 1259386);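 further: series mostly up to about 92 µM; cells exposed to compounds for 22 h at 37 °C before the viability read; nearly all actives have a fitted effect of over 30% in size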
# Procedure, shortened: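 Using estrogen-depleted VM7Luc4E2 cells, the 15-concentration compound series was applied together with 10.0nM ICI-182,780 and incubated 22hr at 37C/5% CO2. Cell viability was then scored by CellTiter-Fluor.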
# [16] = qHTS assay to identify small molecule phospholipidosis (PLD) inducers (AID 1259344; active means well fitted curve in the direction sought with a large enough effect; an effect the other way counts as inactive or inconclusive)
# Procedure, shortened: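 Image-based: LipidTOX Red pit count/intensity per well and per cell; HepG2, 24 h compound at 37 C, PFA fixation, Hoechst counterstain.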
# [17] = qHTS assay to identify small molecule antagonists of the sonic hedgehog signaling (Shh) pathway (AID 1259369; calls by dose curve; further: nearly all actives have a fitted effect of over 45% in size; further: potency means the concentration at half of the fitted maximal effect)
# Procedure, shortened: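 Read-out is luminescence from a firefly luciferase gene controlled by the Gli1 response element, in 3T3Gli1-Luc cells pre-incubated 4hr then exposed to compounds and conditioned medium for 24hr.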
# [18] = target: Estrogen receptor beta (Homo sapiens) (UniProt Q92731); experiment: qHTS assay to identify small molecule agonists of the estrogen receptor beta (ER-beta) signaling pathway (AID 1259377; active means well fitted activation curve with a large enough effect in the signal ratio in the repeat runs, not every such curve was filed as active; the % refers to the signal ratio)
# Procedure, shortened: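 ER-beta-UAS-bla HEK293T (GripTite) cells carrying a UAS-driven beta-lactamase reporter, in medium with 2% charcoal-stripped FBS, were exposed to compounds for 16 hr at 37C; LiveBLAzer B/G FRET substrate was then added and fluorescence read after 2 hours at room temperature.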
# Estrogen receptor (Homo sapiens), sequence (P03372 whole entry, looked up): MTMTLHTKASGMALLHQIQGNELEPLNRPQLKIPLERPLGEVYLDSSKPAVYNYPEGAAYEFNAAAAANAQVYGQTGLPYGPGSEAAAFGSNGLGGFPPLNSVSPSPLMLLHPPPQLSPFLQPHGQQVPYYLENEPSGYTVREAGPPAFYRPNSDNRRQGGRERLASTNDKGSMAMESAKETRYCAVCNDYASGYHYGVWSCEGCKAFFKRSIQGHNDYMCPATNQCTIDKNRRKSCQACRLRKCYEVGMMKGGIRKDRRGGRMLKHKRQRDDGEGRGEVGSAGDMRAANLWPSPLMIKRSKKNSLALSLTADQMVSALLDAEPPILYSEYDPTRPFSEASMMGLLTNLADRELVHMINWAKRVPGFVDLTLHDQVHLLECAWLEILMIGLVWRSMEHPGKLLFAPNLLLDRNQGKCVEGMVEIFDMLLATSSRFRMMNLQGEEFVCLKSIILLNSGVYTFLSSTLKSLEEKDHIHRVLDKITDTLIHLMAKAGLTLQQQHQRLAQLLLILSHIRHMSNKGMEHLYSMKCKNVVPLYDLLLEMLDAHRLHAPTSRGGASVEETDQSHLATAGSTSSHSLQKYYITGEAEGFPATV
# Thyrotropin receptor (Homo sapiens), sequence (P16473 whole entry, looked up): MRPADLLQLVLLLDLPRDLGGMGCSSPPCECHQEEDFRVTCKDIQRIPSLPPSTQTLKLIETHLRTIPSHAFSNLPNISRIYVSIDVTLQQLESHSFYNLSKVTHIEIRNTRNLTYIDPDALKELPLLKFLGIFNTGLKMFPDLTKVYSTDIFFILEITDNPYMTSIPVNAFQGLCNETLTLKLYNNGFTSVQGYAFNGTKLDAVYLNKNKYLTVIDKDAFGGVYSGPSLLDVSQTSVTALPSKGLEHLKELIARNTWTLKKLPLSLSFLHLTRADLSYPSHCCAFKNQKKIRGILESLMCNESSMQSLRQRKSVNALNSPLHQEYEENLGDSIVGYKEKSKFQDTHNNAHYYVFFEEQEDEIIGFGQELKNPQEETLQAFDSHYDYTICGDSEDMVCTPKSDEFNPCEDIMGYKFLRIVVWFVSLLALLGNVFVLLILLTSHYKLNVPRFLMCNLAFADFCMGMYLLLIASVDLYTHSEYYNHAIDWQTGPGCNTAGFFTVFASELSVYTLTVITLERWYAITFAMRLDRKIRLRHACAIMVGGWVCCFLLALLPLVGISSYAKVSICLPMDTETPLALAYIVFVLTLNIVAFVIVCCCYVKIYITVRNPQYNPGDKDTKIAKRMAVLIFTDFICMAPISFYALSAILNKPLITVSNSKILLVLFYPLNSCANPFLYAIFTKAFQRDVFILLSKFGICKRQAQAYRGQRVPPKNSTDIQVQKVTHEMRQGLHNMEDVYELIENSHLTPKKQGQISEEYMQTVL
# Estrogen receptor beta (Homo sapiens), sequence (Q92731 whole entry, looked up): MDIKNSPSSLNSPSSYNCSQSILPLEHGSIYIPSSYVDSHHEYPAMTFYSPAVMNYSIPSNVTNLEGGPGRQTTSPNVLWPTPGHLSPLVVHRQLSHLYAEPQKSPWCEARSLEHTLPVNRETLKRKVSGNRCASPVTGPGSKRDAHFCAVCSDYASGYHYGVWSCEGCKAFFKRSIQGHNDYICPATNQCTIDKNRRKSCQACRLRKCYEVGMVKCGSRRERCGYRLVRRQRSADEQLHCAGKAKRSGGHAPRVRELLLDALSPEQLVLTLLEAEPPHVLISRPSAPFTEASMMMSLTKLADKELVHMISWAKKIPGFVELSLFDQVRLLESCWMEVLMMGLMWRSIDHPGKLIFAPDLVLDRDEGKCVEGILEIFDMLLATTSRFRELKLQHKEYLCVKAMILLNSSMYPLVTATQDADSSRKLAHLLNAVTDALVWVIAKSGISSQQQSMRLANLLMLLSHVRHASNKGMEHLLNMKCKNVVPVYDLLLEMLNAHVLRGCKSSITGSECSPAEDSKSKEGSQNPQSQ
SMILES,Potency [1],Potency [2],Potency [3],outcome [4],Potency [5],Potency [6],outcome [7],Potency [8],Potency [9],Potency [10],outcome [11],outcome [12],Potency [13],Potency [14],Potency [15],outcome [16],Potency [17],outcome [18]
CC(O)C(=O)O (stereo unspecified),inactive,inactive,inactive,inactive,inactive,inactive,inactive,inactive,inactive,inactive,inactive,inactive,–,–,–,–,–,–
C/C=C/c1ccc(OC)cc1,inactive,–,inactive,inactive,inactive,inactive,inactive,inactive,inactive,–,inactive,inactive,inactive,inactive,–,–,–,–
COC(=O)[C@H](Cc1ccccc1)NC(=O)[C@@H](N)CC(=O)O (H-Asp-Phe-OMe),inactive,inactive,inactive,inactive,inactive,inactive,inactive,inactive,inactive,inactive,inactive,inactive,–,inactive,inactive,–,–,–
O=C(O)c1[nH]n(-c2ccc(S(=O)(=O)O)cc2)c(=O)c1N=Nc1ccc(S(=O)(=O)O)cc1,–,inactive,inactive,inactive,27.4 µM (active) and 25.5 µM (active),30.7 µM (active) and 25.5 µM (active),inactive,23.7 µM (active) and 54.6 µM (active) and 28.6 µM (active),inactive,inactive,inactive,inactive,–,–,–,inactive,–,–
O=C(O)c1cccnc1,inactive,–,inactive,inactive,inactive,inactive,inactive,inactive,inactive,–,inactive,inactive,inactive,–,inactive,–,inactive,–
CCC1(c2ccccc2)C(=O)NCNC1=O,inactive,–,inactive,inactive,inactive,inactive,inactive,inactive,inactive,–,inactive,inactive,inactive,inactive,inactive,–,–,–
O=C(O)CS,inactive,inactive,inactive,inactive,inactive and 30.9 µM (active),inactive,inactive,inactive,inactive,inactive,–,–,–,inactive,inactive,–,–,–
O=C1NC(=O)c2ccccc21,inactive,–,inactive,inactive,inactive,inactive,inactive,inactive,inactive,–,inactive,inactive,–,inactive,inactive,–,–,–
NC(=O)c1cnccn1,inactive,inactive,inactive,inactive,inactive,inactive,inactive,inactive,inactive and 33.5 µM (active),inactive,–,–,inactive,–,inactive,–,–,–
CC(O)CN(CCN(CC(C)O)CC(C)O)CC(C)O (stereo unspecified),inactive,–,inactive,inactive,inactive,inactive,inactive,inactive,inactive,–,inactive,inactive,inactive,–,inactive,–,–,–
CCOc1ccc(NC(=O)CC(C)O)cc1 (stereo unspecified),inactive,–,inactive,inactive,inactive,inactive,inactive,inactive,inactive,–,inactive,inactive,–,inactive,inactive,inactive,inactive,–
CCCCC1C(=O)N(c2ccccc2)N(c2ccccc2)C1=O,inactive,inactive,inactive,inactive,inactive,inactive,inactive,inactive,inactive,inactive,inactive,inactive,inactive,inactive,–,–,–,–
Nc1ccc(O)c(C(=O)O)c1,inactive,inactive,inactive,inactive,inactive,inactive,inactive,inactive,inactive,inactive,inactive,inactive,inactive,–,–,–,–,–
Cc1cc(=O)[nH]c(=S)[nH]1,inactive,inactive,inactive,inactive,inactive,inactive,inactive,inactive,inactive,inactive,inactive,inactive,–,–,inactive,–,–,–
O=C(C1CCCCC1)N1CC(=O)N2CCc3ccccc3C2C1 (stereo unspecified),inactive,–,inactive,inactive,–,inactive,inactive,inactive,43.2 µM (active) and inactive,–,–,–,–,inactive,inactive,inactive,–,–
O=S(=O)(O)c1ccc2cc(O)ccc2c1,inactive,–,inactive,inactive,inactive,inactive,inactive,inactive,inactive,–,–,–,–,–,–,–,inactive,–
NC(=O)c1ccccc1O,inactive,inactive,inactive,inactive,inactive,inactive,inactive,inactive,inactive,inactive,inactive,inactive,inactive,inactive,–,–,–,–
O=C(c1ccccc1)C(O)c1ccccc1 (stereo unspecified),inactive,–,inactive,inactive,inactive,inactive,inactive,inactive,inactive,–,inactive,inactive,inactive,inactive,–,–,inactive,–
CC(=O)OCC(COC(C)=O)OC(C)=O,inactive,–,inactive,inactive,inactive,inactive,inactive,inactive,inactive,–,inactive,inactive,inactive,inactive,inactive,–,–,inactive
O=C1CN(/N=C/c2ccc([N+](=O)[O-])o2)C(=O)N1,inactive,inactive,inactive,inactive,48.6 µM (active),48.4 µM (active) and 38.6 µM (active),inactive,27.2 µM (active) and 61.1 µM (active) and 23.7 µM (active),–,inactive,inactive,inactive,–,–,–,–,48.4 µM (active) and 27.3 µM (active) and inactive,–
NC(=O)NC1NC(=O)NC1=O (stereo unspecified),inactive,–,inactive,inactive,inactive,inactive,inactive,inactive,inactive,–,inactive,inactive,–,–,–,–,inactive,–
